# Test results published in PubChem BioAssay (EPA / NIEHS).
# Results filed as inconclusive are left out. The source made the active and inactive calls. Rule for the calls, unless noted: active = hit-call score of the fitted dose curve at least 0.9, where 1 is the maximum; inconclusive = response in the unintended direction; inactive = score below 0.9.
# Columns and labels:
# [1] = CCTE_Shafer_MEA_dev_firing_rate_mean: CCTE's Neural Network Formation Assay for Mean Firing Rate, Shafer Lab (AID 2284031; active = hit-call score of the fitted dose curve at least 0.9, where 1 is the maximum; inactive = score below 0.9)
# How it was run: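 Extracellular spike frequency, AUC over DIV 5–12 recordings, in rat cortical neuron MEA cultures dosed from plating; loss direction vs DMSO.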
# [2] = CCTE_Shafer_MEA_dev_per_burst_spike_percent: CCTE's Neural Network Formation Assay for Percent of Spikes in a Burst, Shafer Lab (AID 2284032; active = hit-call score of the fitted dose curve at least 0.9, where 1 is the maximum; inactive = score below 0.9)
# How it was run: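 Value is trapezoidal AUC over recordings on days 5, 7, 9 and 12 of the well-mean fraction of spikes falling in single-electrode bursts; rat cortical cultures exposed continuously from plating, treatment renewed DIV 5 and 9, fitted downward against DMSO.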
# [3] = CCTE_Shafer_MEA_dev_burst_rate: CCTE's Neural Network Formation Assay for Burst Rate, Shafer Lab (AID 2284042; active = hit-call score of the fitted dose curve at least 0.9, where 1 is the maximum; inactive = score below 0.9)
# How it was run: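 Primary rat cortical neurons on PEI-coated 48-well MEA plates (laminin added with cells at plating) (16 electrodes/well), exposed from plating to day 12, dosing renewed at DIV 5 and 9. Burst rate averaged over active electrodes, recorded DIV 5, 7, 9, 12, summarized as AUC; loss versus DMSO.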
# [4] = target: Estrogen receptor (Homo sapiens) (UniProt P03372); assay: CCTE_Deisenroth_AIME_384WELL_LUC_Active: CCTE's 384-well Estrogen Receptor Transactivation Assay with AIME metabolic competence (ERTA luciferase; metabolism positive), Deisenroth Lab (AID 2284030)
# How it was run: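 VM7Luc4E2 breast cells were given, for 24 hours, medium pre-incubated for 2 hours with parent chemical (0.002-200 uM, 10 concentrations) and alginate-encapsulated phenobarbital/beta-naphthoflavone-induced rat hepatic S9. Luciferase gain of signal was fitted against 17beta-estradiol; n=4 or more.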
# [5] = CCTE_Deisenroth_AIME_384WELL_CTox_Active: Cytotoxicity Assessment (CTOX) in CCTE's 384-well Estrogen Receptor Transactivation Assay with AIME metabolic competence (metabolism positive), Deisenroth Lab (AID 2284037);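 note: chemicals first conditioned 2 h by alginate-bound induced rat liver S9 before cells; activity means signal loss indicating cell death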
# How it was run: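 VM7Luc4E2 breast cells received medium pre-incubated 2 h with chemical over alginate microspheres holding induced male Sprague Dawley rat liver S9; viability read 24 h later by protease-substrate fluorescence. Loss of signal, bidirectional fit, 0.002–200 uM.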
# [6] = target: Estrogen receptor (Homo sapiens) (UniProt P03372); assay: CCTE_Deisenroth_AIME_384WELL_LUC_Inactive: CCTE's 384-well Estrogen Receptor Transactivation Assay without AIME metabolic competence (ERTA luciferase; metabolism negative), Deisenroth Lab (AID 2284038);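 note: hits raise estrogen receptor luciferase signal so potencies reflect agonists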
# How it was run: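 Metabolism-negative mode: AIME lids stamped in alginate-water, no hepatic S9. 2 h chemical incubation → medium onto VM7Luc4E2 ERTA, 24 h. Readout luciferase luminescence; gain-of-signal fit vs 17beta-estradiol. Conc. 0.002 - 200 uM.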
# [7] = target: Estrogen receptor (Homo sapiens) (UniProt P03372); assay: CCTE_Deisenroth_AIME_384WELL_LUC_Shift: CCTE's 384-well Estrogen Receptor Transactivation Assay with AIME metabolic competence data shift (ERTA luciferase; difference in metabolism positive and negative), Deisenroth Lab (AID 2284041; active = hit-call score of the fitted dose curve at least 0.9, where 1 is the maximum; inactive = score below 0.9;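 note: shift is response with S9 minus without S9 so positive means metabolism raised ER signal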)
# How it was run: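 Here, parent compounds undergo 2 h phase I metabolism by PB/BNF-induced rat S9 before 24 h transactivation in VM7Luc4E2 cells; the curve models S9-positive minus S9-negative response over a 10-point series.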
# [8] = CCTE_Deisenroth_AIME_384WELL_CTox_Inactive: Cytotoxicity Assessment (CTOX) in CCTE's 384-well Estrogen Receptor Transactivation Assay without AIME metabolic competence (metabolism negative), Deisenroth Lab (AID 2284039);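 note: cell viability via live-cell protease substrate cleaved to fluorescent probe; cells exposed 24 h to medium preincubated 2 h with alginate-water beads without S9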
# How it was run: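 VM7Luc4E2 cells, metabolism-negative arm: test chemicals (0.002–200 uM, 10 points) pre-incubated 2 h with alginate-water microspheres, then medium transferred to cells for 24 h. Viability read as protease-substrate cleavage to fluorescent probe; loss-of-signal, bidirectional fitting.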
# [9] = CCTE_Deisenroth_AIME_96WELL_CTox_Active: Cytotoxicity Assessment (CTOX) in CCTE's 96-well Estrogen Receptor Transactivation Assay with AIME metabolic competence (metabolism positive), Deisenroth Lab (AID 2284028)
# How it was run: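 Cytotoxicity in VM7Luc4E2 breast cells after 24 h exposure to medium from a 2 h metabolic pre-incubation with induced rat hepatic S9 in alginate microspheres; fluorescent live-cell protease readout, 10-point series 0.002–200 uM, n=4.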
# [10] = CCTE_Deisenroth_AIME_96WELL_CTox_Inactive: Cytotoxicity Assessment (CTOX) in CCTE's 96-well Estrogen Receptor Transactivation Assay without AIME metabolic competence (metabolism negative), Deisenroth Lab (AID 2284029)
# How it was run: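 Cytotoxicity in VM7Luc4E2 breast cells was scored as loss of fluorescent signal from a live-cell protease substrate 24 h after exposure, using bidirectional curve fitting. Test media came from a 2 h metabolism-negative pre-incubation (alginate-water, no hepatic S9) of compounds at 0.002-200 uM, with at least four replicates.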
# Estrogen receptor (Homo sapiens), sequence (P03372 whole entry, looked up): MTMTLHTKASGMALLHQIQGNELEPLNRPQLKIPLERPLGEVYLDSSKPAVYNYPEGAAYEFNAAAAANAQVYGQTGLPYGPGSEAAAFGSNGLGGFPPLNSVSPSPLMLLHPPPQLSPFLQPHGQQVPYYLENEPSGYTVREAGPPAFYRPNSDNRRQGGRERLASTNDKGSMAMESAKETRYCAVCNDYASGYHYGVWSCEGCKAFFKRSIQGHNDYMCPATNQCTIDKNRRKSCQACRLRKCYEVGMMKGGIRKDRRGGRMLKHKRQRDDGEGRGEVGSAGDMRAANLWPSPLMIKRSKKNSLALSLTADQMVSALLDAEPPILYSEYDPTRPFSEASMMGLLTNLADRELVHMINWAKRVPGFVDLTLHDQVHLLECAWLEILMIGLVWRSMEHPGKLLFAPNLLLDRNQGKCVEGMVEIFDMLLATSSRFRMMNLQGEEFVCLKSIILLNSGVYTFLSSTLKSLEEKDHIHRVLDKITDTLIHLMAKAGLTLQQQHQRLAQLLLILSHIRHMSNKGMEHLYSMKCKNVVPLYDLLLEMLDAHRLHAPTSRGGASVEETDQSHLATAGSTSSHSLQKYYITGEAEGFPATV
structure (smiles),measurement,setting,value
CC(O)CO (configuration not stated),outcome,[1],inactive
same,outcome,[2],inactive
same,outcome,[3],inactive
COCC(C)OCC(C)O (configuration not stated),outcome,[4],inactive
same,outcome,[5],inactive
same,outcome,[6],inactive
same,outcome,[7],inactive
CN1CCC[C@H]1c1cccnc1,outcome,[4],inactive
same,outcome,[1],inactive
same,outcome,[2],inactive
same,outcome,[5],inactive
same,outcome,[6],inactive
same,outcome,[8],inactive
same,outcome,[7],inactive
same,outcome,[3],inactive
Oc1cc2ccccc2c2ccccc12,AC50,[5],19 µM (active)
same,AC50,[8],10.3 µM (active)
same,outcome,[7],inactive
CCCCCCC(=O)O,outcome,[4],inactive
same,outcome,[6],inactive
same,outcome,[7],inactive
Cc1ccc(S(=O)(=O)O)c(C)c1,outcome,[4],inactive
same,outcome,[5],inactive
same,outcome,[6],inactive
same,outcome,[8],inactive
same,outcome,[7],inactive
CCCCC(CC)COC(=O)CCCCC(=O)OCc1ccccc1 (configuration not stated),outcome,[4],inactive
same,outcome,[5],inactive
same,outcome,[6],inactive
same,outcome,[7],inactive
CCCCC(CC)COC(=O)CCCCC(=O)OCC(CC)CCCC (configuration not stated),outcome,[9],inactive
same,outcome,[10],inactive
CC(C)(C)c1ccc(O)c(C(C)(C)C)c1,AC50,[9],155 µM (active)
same,AC50,[10],163 µM (active)
same,AC50,[5],171 µM (active)
same,AC50,[8],179 µM (active)
same,AC50,[7],77.6 µM (active)
OCCC(F)(F)C(F)(F)C(F)(F)C(F)(F)C(F)(F)C(F)(F)C(F)(F)C(F)(F)F,outcome,[4],inactive
same,outcome,[1],inactive
same,outcome,[2],inactive
same,outcome,[6],inactive
same,outcome,[7],inactive
same,outcome,[3],inactive
C=C(C)C(=O)OCCC(F)(F)C(F)(F)C(F)(F)C(F)(F)C(F)(F)C(F)(F)F,outcome,[1],inactive
same,outcome,[2],inactive
same,outcome,[3],inactive
CCN(CC)CCNc1ccc(CNC=O)c2sc3ccc(OC)cc3c(=O)c12,AC50,[5],130 µM (active)
same,AC50,[6],26.2 µM (active)
same,AC50,[8],120 µM (active)
same,AC50,[7],5.72 µM (active)
CCCCCCCCCCCCCCCS(=O)(=O)Oc1ccccc1,AC50,[4],19.5 µM (active)
same,AC50,[6],9.6 µM (active)
same,outcome,[8],inactive
same,outcome,[7],inactive
N#C[C@@H]1CC(F)(F)CN1C(=O)CNC1CC2CCC(C1)N2c1ncccn1 (some centres not stated),outcome,[4],inactive
same,outcome,[5],inactive
same,outcome,[6],inactive
same,outcome,[8],inactive
same,outcome,[7],inactive
CCCCOCCO,outcome,[4],inactive
same,outcome,[6],inactive
same,outcome,[8],inactive
same,outcome,[7],inactive
CCCCCCCCCCCCN1CCCC1=O,AC50,[5],100 µM (active)
same,AC50,[8],57.1 µM (active)
same,outcome,[7],inactive
O=C(O)c1ccccc1C(c1ccc(O)cc1)c1ccc(O)cc1,AC50,[4],123 µM (active)
same,outcome,[5],inactive
same,AC50,[6],98.9 µM (active)
same,outcome,[8],inactive
same,AC50,[7],126 µM (active)
ClC1=C(Cl)C(Cl)(Cl)C(Cl)=C1Cl,outcome,[4],inactive
same,outcome,[5],inactive
same,outcome,[6],inactive
same,outcome,[7],inactive
O=c1c(-c2ccc(O)cc2)coc2cc(O)ccc12,outcome,[9],inactive
O=C(/C=C/c1ccc(O)cc1)CC(=O)/C=C/c1ccc(O)cc1,outcome,[9],inactive
CCCCC[C@H](O)CC(=O)CCc1ccc(O)c(OC)c1,outcome,[9],inactive
same,outcome,[10],inactive
OCCC(F)(F)C(F)(F)C(F)(F)C(F)(F)C(F)(F)C(F)(F)F,outcome,[4],inactive
same,outcome,[1],inactive
same,outcome,[2],inactive
same,outcome,[5],inactive
same,outcome,[6],inactive
same,outcome,[8],inactive
same,outcome,[7],inactive
same,outcome,[3],inactive
